# Measurements: PubChem BioAssay (NCATS)
# Results filed as inconclusive are left out. Where a call stands in place of a potency, no number is given. Active and inactive are the calls of the source. Unless noted, the call rests on the fitted dose curve; in most records, active means well fitted curve in the direction sought with a large enough effect; inconclusive means small, poorly fitted or top-dose-only effect, or another doubt; inactive means no such curve, though single readings can be large; an effect the other way counts as inactive or inconclusive.
# Assays:
# [1] = target: Retinoic acid receptor RXR-alpha (Homo sapiens) (UniProt P19793); assay: qHTS assay for small molecule agonists of retinoid X receptor alpha signaling (AID 588544; calls by dose curve); conditions: HEK293T RXRa-UAS-bla, beta-lactamase reporter, 18 h; series mostly up to 76.7 µM
# Chain of Retinoic acid receptor RXR-alpha (Homo sapiens) (P19793 whole entry, looked up): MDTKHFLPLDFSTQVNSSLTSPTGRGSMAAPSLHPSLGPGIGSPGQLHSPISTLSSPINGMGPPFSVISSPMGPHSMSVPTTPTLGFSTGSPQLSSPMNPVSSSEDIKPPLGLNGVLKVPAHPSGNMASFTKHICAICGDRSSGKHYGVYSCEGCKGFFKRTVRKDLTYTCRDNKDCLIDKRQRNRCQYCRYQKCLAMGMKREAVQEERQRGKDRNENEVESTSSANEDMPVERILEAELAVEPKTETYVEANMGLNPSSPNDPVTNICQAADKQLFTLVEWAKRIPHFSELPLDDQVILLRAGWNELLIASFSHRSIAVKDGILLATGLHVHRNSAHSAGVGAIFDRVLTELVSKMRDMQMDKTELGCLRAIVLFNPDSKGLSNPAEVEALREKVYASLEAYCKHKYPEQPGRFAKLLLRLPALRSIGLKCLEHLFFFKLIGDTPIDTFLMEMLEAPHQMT
# [2] = target: Thyroid hormone receptor beta (Homo sapiens) (UniProt P10828); assay: qHTS assay for small molecule agonists of thyroid hormone receptor beta signaling (AID 588545; calls by dose curve); conditions: TR-UAS-bla GripTite HEK 293, beta-lactamase ratio, agonist mode, 18 h, percent of T3 response, DMSO as zero; series mostly up to 76.7 µM
# Chain of Thyroid hormone receptor beta (Homo sapiens) (P10828 whole entry, looked up): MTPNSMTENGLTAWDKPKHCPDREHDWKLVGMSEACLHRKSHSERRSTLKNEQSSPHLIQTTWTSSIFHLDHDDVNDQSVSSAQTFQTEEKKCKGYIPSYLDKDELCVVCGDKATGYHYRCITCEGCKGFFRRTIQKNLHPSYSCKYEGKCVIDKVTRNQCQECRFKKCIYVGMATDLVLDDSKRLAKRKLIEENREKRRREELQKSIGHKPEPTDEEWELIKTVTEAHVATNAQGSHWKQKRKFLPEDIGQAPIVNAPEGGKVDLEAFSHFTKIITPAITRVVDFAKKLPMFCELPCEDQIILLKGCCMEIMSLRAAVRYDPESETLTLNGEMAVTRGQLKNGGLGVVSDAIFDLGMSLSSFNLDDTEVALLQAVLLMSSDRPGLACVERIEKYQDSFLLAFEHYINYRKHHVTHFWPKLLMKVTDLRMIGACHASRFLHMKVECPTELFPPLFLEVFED
# Method in brief: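 Agonist-mode beta-lactamase reporter assay, HEK 293 cells, 2% charcoal/dextran FBS; cells plated 4 hrs, compound 18 hrs at 37 C, CCF4 2 hrs RT. Normalized to 10 nM T3 (100%) and DMSO (0%); Hill fit gives EC50, efficacy.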
# [3] = target: Thyroid hormone receptor beta (Homo sapiens) (UniProt P10828); assay: qHTS assay for small molecule antagonists of thyroid hormone receptor beta signaling (AID 588547; active means well fitted inhibition curve with a large enough effect in the signal ratio, with a control signal flat, not every such curve was filed as active; the % refers to the signal ratio;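 further: cells stimulated with 0.4 nM T3 agonist during compound exposure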); conditions: TR-UAS-bla HEK293, beta-lactamase ratio, antagonist mode, 18 h
# Method in brief: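 Inhibition of T3-driven (0.4nM final) beta-lactamase reporter activity was measured over 0.59 nM to 92 uM compound after 18 h at 37 C. The cells were GripTite HEK293 TR-UAS-bla in charcoal/dextran-stripped serum, with CCF4 ratio read-out and IC50 from Hill fits.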
# [4] = target: Voltage-gated inwardly rectifying potassium channel KCNH2 (Homo sapiens) (UniProt Q12809); assay: qHTS Assay for Small Molecule Inhibitors of the Human hERG Channel Activity (AID 588834); conditions: U2OS BacMam hERG, FluxOR thallium flux fluorescence; series mostly up to 92.2 µM;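 further: top concentration of the series differs between compounds; lower thallium flux fluorescence means stronger hERG block; nearly all actives have a fitted effect of over 50% in size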
# Chain of Voltage-gated inwardly rectifying potassium channel KCNH2 (Homo sapiens) (Q12809 whole entry, looked up): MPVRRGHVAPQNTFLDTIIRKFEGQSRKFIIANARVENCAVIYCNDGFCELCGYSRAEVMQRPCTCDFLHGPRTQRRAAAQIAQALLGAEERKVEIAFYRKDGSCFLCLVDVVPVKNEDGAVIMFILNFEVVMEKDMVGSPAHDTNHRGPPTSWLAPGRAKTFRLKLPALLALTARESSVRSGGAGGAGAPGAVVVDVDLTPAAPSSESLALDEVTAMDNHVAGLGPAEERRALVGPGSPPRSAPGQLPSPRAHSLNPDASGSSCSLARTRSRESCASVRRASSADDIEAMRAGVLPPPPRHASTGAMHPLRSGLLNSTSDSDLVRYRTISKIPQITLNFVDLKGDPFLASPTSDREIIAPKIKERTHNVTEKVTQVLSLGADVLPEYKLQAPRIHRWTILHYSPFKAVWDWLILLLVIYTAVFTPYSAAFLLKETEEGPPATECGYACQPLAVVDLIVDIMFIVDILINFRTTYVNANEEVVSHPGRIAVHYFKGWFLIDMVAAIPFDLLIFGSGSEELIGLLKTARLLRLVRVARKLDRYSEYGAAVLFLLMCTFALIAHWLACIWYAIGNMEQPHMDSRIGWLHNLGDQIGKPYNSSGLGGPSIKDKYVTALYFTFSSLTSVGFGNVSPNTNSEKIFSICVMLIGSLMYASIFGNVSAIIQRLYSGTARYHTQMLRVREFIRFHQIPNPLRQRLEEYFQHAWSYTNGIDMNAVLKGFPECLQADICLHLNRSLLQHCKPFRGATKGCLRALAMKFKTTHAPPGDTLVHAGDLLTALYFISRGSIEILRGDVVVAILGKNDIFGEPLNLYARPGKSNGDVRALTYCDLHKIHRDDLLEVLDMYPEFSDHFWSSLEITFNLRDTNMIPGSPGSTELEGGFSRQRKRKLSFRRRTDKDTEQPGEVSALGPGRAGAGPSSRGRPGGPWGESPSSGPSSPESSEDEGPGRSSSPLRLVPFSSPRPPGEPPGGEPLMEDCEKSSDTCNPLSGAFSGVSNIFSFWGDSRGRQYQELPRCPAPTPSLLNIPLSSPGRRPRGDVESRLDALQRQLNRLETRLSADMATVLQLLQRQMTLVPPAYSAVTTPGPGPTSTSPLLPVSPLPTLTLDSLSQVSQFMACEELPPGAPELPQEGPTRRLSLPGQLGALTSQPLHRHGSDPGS
# Method in brief: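 Blockade is seen as reduced FluxOR thallium-flux fluorescence in U2OS cells expressing hERG from a BacMam construct, in Opti-MEM with 2% FCS. Concentration-response data fitted to the Hill equation for AC50.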
# [5] = target: Luciferin 4-monooxygenase (Photinus pyralis) (UniProt P08659); assay: Biochemical firefly luciferase enzyme assay for NPC (AID 624030); further: nearly all actives have a fitted effect of over 70% in size; further: potency means the concentration at half of the fitted maximal effect; conditions: purified P. pyralis luciferase, luminescence, 5 min; series mostly up to 58.6 µM
# Chain of Luciferin 4-monooxygenase (Photinus pyralis) (P08659 whole entry, looked up): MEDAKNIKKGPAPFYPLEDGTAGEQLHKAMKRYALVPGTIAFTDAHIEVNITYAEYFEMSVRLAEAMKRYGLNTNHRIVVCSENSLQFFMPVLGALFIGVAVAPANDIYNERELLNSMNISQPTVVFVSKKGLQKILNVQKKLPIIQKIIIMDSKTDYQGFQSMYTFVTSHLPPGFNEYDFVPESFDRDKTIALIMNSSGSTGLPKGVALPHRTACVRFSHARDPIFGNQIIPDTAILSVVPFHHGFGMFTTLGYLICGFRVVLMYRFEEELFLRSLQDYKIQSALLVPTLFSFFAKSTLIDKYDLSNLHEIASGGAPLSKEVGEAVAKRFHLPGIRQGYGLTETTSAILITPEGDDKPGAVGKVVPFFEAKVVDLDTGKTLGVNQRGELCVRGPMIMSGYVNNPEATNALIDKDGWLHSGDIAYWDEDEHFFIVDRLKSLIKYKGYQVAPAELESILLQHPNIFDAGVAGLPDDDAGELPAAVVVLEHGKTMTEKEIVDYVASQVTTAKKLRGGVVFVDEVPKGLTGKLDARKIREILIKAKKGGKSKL
# Method in brief: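 Direct inhibition of firefly luciferase enzyme (10 nM final, 50 mM Tris Acetate) assessed by luminescence within 5 minutes. Percent activity scaled between DMSO and PTC124 positive control, with concentration-effect curves classified by fit quality and response.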
# [6] = S16 Schwann cell viability assay (CellTiter-Glo assay) (AID 624031); conditions: S16 rat Schwann cells viability, 24 h; series mostly up to 57.5 µM;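 further: cellular ATP luminescence as a viability measure; nearly all actives have a fitted effect of over 70% in size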
# Method in brief: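 CellTiter-Glo ATP luminescence counter-screen in untransfected S16 rat Schwann cells, 24h compound exposure at 37 degree Celsius after overnight seeding (500-750 cells/well); response scaled between cell-free wells and DMSO (0% activity), curves classed by r2 and magnitude.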
# [7] = qHTS assay for small molecule antagonists of retinoid X receptor alpha signaling (AID 588546; active means well fitted inhibition curve with a large enough effect in the signal ratio, with a control signal flat, not every such curve was filed as active; the % refers to the signal ratio;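 further: cells stimulated with 9-cis-retinoic acid as agonist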); conditions: HEK293T RXRa-UAS-bla, beta-lactamase ratio, antagonist mode; measured here: W530 green channel, cytotoxicity proxy
# Method in brief: (§1)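 Beta-lactamase reporter inhibition, read as CCF4 fluorescence ratio (ex 405, em 460/530 nm) after 2 h at RT. HEK293T UAS-bla cells, 2500/well, were stimulated with 9-cis-RA at 500 or 100 nM final alongside test compound for 18 h at 37 C.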
# [8] = target: Retinoic acid receptor RXR-alpha (Homo sapiens) (UniProt P19793); assay: as above; conditions: HEK293T RXRa-UAS-bla, beta-lactamase ratio, antagonist mode
# Method in brief: as §1
# [9] = S16 Schwann cell PMP22 intronic element firefly luciferase assay (AID 624032); conditions: S16 rat Schwann cells, PMP22 element FLuc, 24 h; further: potency means the concentration at half of the fitted maximal effect; nearly all actives have a fitted effect of over 30% in size
# Method in brief: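 Luciferase reporter of PMP22 intronic-element expression in stably transfected S16 rat Schwann cells, read by ONE-Glo luminescence after 24 h compound exposure at 37 C. Activity scaled between DMSO (0%) and positive-control PTC124; concentration-effect curves quality-classified.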
# [10] = S16 Schwann cell PMP22 intronic element beta-lactamase assay (AID 624044; calls by dose curve; further: potency means the concentration at half of the fitted maximal effect; nearly all actives have a fitted effect of over 15% in size); conditions: S16 rat Schwann cells, PMP22 element beta-lactamase FRET, 24 h
# Method in brief: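 Rat S16 Schwann cells with beta-Lac driven by a PMP22 intronic element, compound-treated 24 h at 37 °C. LiveBLAzer FRET B/G read: 460 nm normalized to potassium clavulanate vs DMSO; 535 nm FRET as viability; concentration-effect curves classified.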
Compound,outcome [1],outcome [2],activity change % (negative = inhibition) [3],outcome [4],Potency [5],outcome [6],max response [7] [%],max response [8],Potency [9],Potency [10]
CC(=O)O[C@H]1C(=O)[C@@]2(C)[C@H]([C@H](OC(=O)c3ccccc3)[C@]3(O)C[C@H](OC(=O)[C@H](O)[C@@H](NC(=O)c4ccccc4)c4ccccc4)C(C)=C1C3(C)C)[C@]1(OC(C)=O)CO[C@@H]1C[C@@H]2O,inactive,inactive,-8.03% (inactive),inactive,inactive,inactive,–,–,–,–
CC(=O)O[C@@H]1CC(C)=C2[C@H]1[C@H](C)CC[C@H]2/C=C(\C)C(=O)O,inactive,inactive,19.9% (inactive),inactive,–,–,-4.2,22.1% (inactive),–,–
Cc1ccc(N)cc1O,inactive,inactive,-1.32% (inactive),inactive,–,–,-3.5,0.585% (inactive),–,–
CC[C@]1(O)CC2CN(CCc3c([nH]c4ccccc34)[C@@](C(=O)OC)(c3cc4c(cc3OC)N(C)[C@H]3[C@@](O)(C(=O)OC)[C@H](OC(C)=O)[C@]5(CC)C=CCN6CC[C@]43[C@@H]65)C2)C1 (stereo partly drawn),–,–,–,–,inactive,–,–,–,721 nM (active),224 nM (active)
Nc1ccccc1N,inactive,inactive,-38.2% (inactive),inactive,2630 nM (active),–,1.4,-8.62% (inactive),–,–
